Source: PubChem (several laboratories)
CHT PAM: CHT positive allosteric modulators, primary screen, cell-based, membrane potential dye, choline EC20; High affinity choline transporter 1 (Homo sapiens), Q9GZV3; CHT-expressing cells; stronger effect = higher value; LV-AA mutant CHT in HEK293 cells; B-score at 10 µM; 310,000 tested, 0.49% active; AID 488977, 2010;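 active = initial fluorescence not abnormally high and integrated response B-score, plate-corrected, over 3 SD above library mean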
Target sequence (Q9GZV3 whole entry, looked up): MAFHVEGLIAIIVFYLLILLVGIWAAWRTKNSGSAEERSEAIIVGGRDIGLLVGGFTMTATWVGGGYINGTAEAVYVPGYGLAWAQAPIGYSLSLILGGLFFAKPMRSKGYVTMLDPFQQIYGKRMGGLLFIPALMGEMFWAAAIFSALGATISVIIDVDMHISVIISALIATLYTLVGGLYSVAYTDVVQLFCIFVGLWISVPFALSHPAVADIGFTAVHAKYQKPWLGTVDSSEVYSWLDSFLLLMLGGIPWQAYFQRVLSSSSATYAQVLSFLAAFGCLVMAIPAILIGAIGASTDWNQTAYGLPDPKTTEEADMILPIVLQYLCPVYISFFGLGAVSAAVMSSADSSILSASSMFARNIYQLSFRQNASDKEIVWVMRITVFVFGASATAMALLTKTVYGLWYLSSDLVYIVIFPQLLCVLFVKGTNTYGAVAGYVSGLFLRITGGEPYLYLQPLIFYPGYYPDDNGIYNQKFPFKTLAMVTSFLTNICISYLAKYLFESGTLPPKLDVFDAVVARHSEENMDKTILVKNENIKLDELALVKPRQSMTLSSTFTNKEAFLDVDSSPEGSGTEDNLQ
Bfl-1 A1 inh: caspase 3/7 activation in MEF A1-2A-BIM cells, primary screen, A1 inhibitor project, cell-based, luminescence, HTS | Caspase-Glo 3/7 luminescence, 3 h; percent of clofoctol response, vehicle zero | caspase activation, % (test concentration not listed) | 330,000 tested, 0.066% active | AID 2462, 2010;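 active = over half of replicate activation scores above 10%, or exactly half above 10 with the replicate mean above 10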
Mot1-301 SUMO: yeast Mot1-301 growth rescue at high temperature, primary screen, SUMOylation pathway inhibitor project, S. cerevisiae, ATP luminescence, 38.5C | S. cerevisiae Mot1-301 growth rescue; percent above DMSO median, 100 means doubled | growth rescue, % at 18.8 µM | 320,000 tested, 1% active | AID 2716, 2010;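 active = every valid replicate shows activation above 250% relative to neutral control wells; inactive = the rest, any valid replicate at or below 250%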;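 note: OY570 slx delta 5 strain wells were the positive control but not used for scaling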
NLRP3 yeast inh: NALP3 inflammasome inhibitors in reconstituted yeast, primary screen, luminescence, uHTS; 330,000 tested, 0.39% active; Yeast reconstituted NLRP3/ASC/caspase-1, beta-gal luminescence, 24 h; inhibition, % at 10 µM; AID 2825, 2010;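 active = inhibition of 50% or more; inactive = inhibition below 50%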;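 note: plate controls were induced DMSO wells for no effect and uninduced yeast grown without galactose for full effect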
CHT block: inhibitors of human choline transporter CHT; High affinity choline transporter 1 (Homo sapiens), Q9GZV3; CHT-expressing cells, membrane potential dye, choline response; stronger effect = lower value; B-score at 10 µM; 310,000 tested, 0.86% active; AID 488975, 2010;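 active = B-score over 3 SD under the library average, and starting fluorescence ratio not unusually high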;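 note: choline stimulus applied at its EC90 after an EC20 pre-addition; B-score computed on integrated fluorescence ratio after choline addition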
NALP1 inh: NALP1 inflammasome inhibitors in reconstituted yeast, colorimetric, S. cerevisiae, triplicate retest; 280,000 tested, 0.61% active; AID 2071, 2009; S. cerevisiae NALP1/ASC/caspase-1 growth, X-gal OD620, 72 h; inhibition, % at 10 µM; in the data active = inhibition mostly above about 24%, no sharp cut-off; inactive = mostly below about 32%
NALP3 yeast conf: NALP3 inhibitors retested in yeast, confirmation, luminescence, single concentration; AID 435006, 2010; yeast expressing human NALP3; 1,300 tested, 81% active; shares compounds with NLRP3 yeast inh; inhibition, % at 10 µM; in the data active = inhibition above about 48%
Casp1-ASC yeast: CASP1-PYCARD signaling inhibition in yeast, confirmatory test, counterassay for NLRP3 inhibitor program, one-dose. shares compounds with NLRP3 yeast inh. yeast expressing Caspase-1-ASC, luminescence counter screen. inhibition, % at 10 µM. 1,000 tested, 66% active. AID 488784, 2010
NALP3 yeast rt: NALP3 inhibitors in yeast, repeat test, confirmation, luminescence, single concentration, retest | shares compounds with NLRP3 yeast inh | yeast expressing human NALP3, luminescence read-out | inhibition, % at 10 µM | 1,000 tested, 53% active
CHT inh conf: CHT inhibitors, confirmation, cell-based, membrane potential dye, duplicate; CHT-expressing cells, choline membrane potential dye; LV-to-AA substituted CHT, HEK293 cells; 2,400 tested, 70% active; shares compounds with CHT block; AID 493221, 2011; CHT activity remaining % of control (stronger effect = lower value), % at 10 µM;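 active = choline transporter activity left, mean of duplicates at 10 µM, below buffer-only control mean minus 3 SD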;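 note: depolarization triggered by choline at its EC90 following an EC20 pre-addition; 0% = hemicholinium-3 full block and 100% = buffer-only control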
HEK293 MPD ctr: membrane potential effects in parental HEK293, counter-screen for CHT inhibitor project, cell-based, membrane potential dye; shares compounds with CHT block; choline response; active = decrease or increase beyond buffer ±3SD; membrane potential ratio readout (active if shifted either direction beyond buffer ±3SD; no single direction) at 10 µM; 2,400 tested, 4% active;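 note: parental cells lack the transporter so any hit is non-specific; ratio is peak minus trough fluorescence over baseline after EC90 choline challenge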
The depositor's hits bear a star; i = inactive; x = not tested or not shown. In the library only some 3% were active in any assay of this set; here they are far more common. Cut-off read from the data, not from the text of the source, unless noted: active = inhibition above about 50%; inactive = the rest.

SMILES	CHT PAM	Bfl-1 A1 inh	Mot1-301 SUMO	NLRP3 yeast inh	CHT block	NALP1 inh	NALP3 yeast conf	Casp1-ASC yeast	NALP3 yeast rt	CHT inh conf	HEK293 MPD ctr
CC(NC(=O)C1CCN(C(=O)c2ccc(F)cc2)CC1)c1ccc(-n2ccnc2)cc1 (configuration not stated)	x	-1	13	-3	x	x	x	x	x	x	x
C[n+]1ccccc1COc1ccc(C(C)(C)C)cc1	i	1	329	1	-7.3*	25	x	x	x	34%*	i
CC(C)CCNC(=S)Nc1ccc([N+](=O)[O-])cc1	i	0	-7	63*	-8.7*	92*	-7	x	x	23%*	i
Nc1cc2c3c(cccc3c1)C(=O)N(CCN1CCCC1)C2=O	i	1	5	x	i	27	x	x	x	x	x
Cc1nc(NC(=O)COC(=O)c2cccs2)c(Cl)cc1Cl	x	x	x	28	x	x	x	x	x	x	x
N#C/C(=N\Nc1ccc(F)cc1)C(=O)C1CC1	i	-2	34	4	-6.2*	x	x	x	x	50%*	i
O=C(NC1CCCN(Cc2ccc(Cl)cc2)C1)c1ccccc1-c1ncc[nH]1 (configuration not stated)	x	x	x	5	x	14	x	x	x	x	x
CC(C)=CCc1c(O)cc2oc3c(CC=C(C)C)c(O)c(O)c(CC=C(C)C)c3c(=O)c2c1O	i	0	14	56*	-6.5*	-7	74*	51*	47	i	i
O=C(c1ccc(NS(=O)(=O)c2cccc(F)c2)cc1)N1CCCCC1	i	0	-15	-1	i	17	x	x	x	x	x
COc1ccc(CNC(=O)c2ccccc2SCC(=O)NCc2ccco2)cc1	x	0	-14	2	x	x	x	x	x	x	x
N#C/C(=N\Nc1ccc(Cl)cc1)C(N)=S	i	-2	47	75*	-8.1*	x	90*	x	x	39%*	i
CC1(C)CC(=O)C(C(C2=C(O)CC(C)(C)CC2=O)c2ccc(O)c([N+](=O)[O-])c2)=C(O)C1	i	0	-8	-26	i	2	x	x	x	x	x
CCCCCc1cc(=O)oc2c(C(CCN3CCCCC3)c3cc(OC)c(OC)c(OC)c3)c(OC)cc(OC)c12 (configuration not stated)	i	1	-24	21	-6.1*	3	x	x	x	51%*	i
O=c1cc[nH]c2c1ccc1c(=O)cc[nH]c12	i	-1	7	0	i	-4	x	x	x	x	x
CC1CC(C)(C)N(C(=O)CN2C(=O)c3ccccc3C2=O)c2ccccc21 (configuration not stated)	i	0	2	52*	-16*	-45	10	x	x	62%*	i
CCCCN(C)CCNC(=O)CN1C(=O)CSc2ccc(S(=O)(=O)N3CCCC3)cc21	i	1	11	-6	-5.7*	26	x	x	x	58%*	i
COc1cc(CCC(C)=O)ccc1OC(=O)c1c(F)cccc1Cl	i	-1	-18	39	i	8	x	x	x	x	x
O=C(c1ccccc1Cl)c1c(O)c2ccccc2oc1=O	i	-1	7	19	i	x	x	x	x	x	x
CNC(=O)CC1C(=O)N(c2ccc(F)cc2)C(=S)N1NC(=O)c1ccc(Cl)cc1 (configuration not stated)	i	0	247	17	i	-26	x	x	x	x	x
NS(=O)(=O)c1ccc(CNS(=O)(=O)c2cccc3nonc23)cc1	i	-1	-12	1	i	x	x	x	x	x	x
CC(C)(C)N1C(=O)[C@H]2[C@@H](c3ccc(Br)cc3)N3C(=O)N(c4cccc(Cl)c4)C(=O)[C@@]3(Cc3ccccc3)[C@H]2C1=O	i	1	48	6	i	x	x	x	x	x	x
Cc1ccccc1OCCSc1nnc(C)n1-c1ccccc1	i	1	5	-1	-5.2*	2	x	x	x	i	i
CCc1cc(CNC(=O)c2ccc(OC)c(OC3CCN(C(C)C)CC3)c2)on1	i	1	-7	1	-16*	1	x	x	x	2.2%*	i
CCN(CC)CCCN(C(=O)c1ccco1)c1nc(-c2ccc(Cl)cc2)cs1	i	0	4	51*	-6.3*	22	54*	46	38	37%*	i
OC[C@@H](O)[C@@H](O[C@@H]1O[C@H](CO)[C@H](O)[C@H](O)[C@H]1O)[C@H](O)[C@@H](O)CO	i	0	14	4	i	x	x	x	x	x	x
O=C(c1ccncc1)N1CCN(S(=O)(=O)c2ccc(F)cc2)CC1	i	0	2	7	i	8	x	x	x	x	x
CC(C)c1ccc(N2C(=NC(=O)C3CC3)SC3CS(=O)(=O)CC32)cc1 (configuration not stated)	i	0	-3	9	i	5	x	x	x	x	x
CC(=O)c1ccc(NC(=O)C2CCN(S(=O)(=O)c3cccs3)CC2)cc1	i	-1	7	8	i	-6	x	x	x	x	x
CNc1nc(N)c([N+](=O)[O-])c(Nc2cccc(Cl)c2)n1	i	0	-27	60*	i	6	66*	x	x	x	x
CC(=O)n1cc([C@@H]2C=C(C(=O)NCc3ccccc3)O[C@H](OCCCCO)C2)c2ccccc21	i	-1	-18	89*	i	-12	40	5	23	x	x
